Most compounds without a hit are left out; they make up all but 6% or so of the library.
Tau fibril FP – inhibitors of human tau fibril formation. P10636. K18 P301L tau heparin fibrillization, Alexa594 FP, 6 h. Potency, µM (top dose mostly 57.7 µM), inactives show at the top dose activity, negative = inhibition, usual class: inhibitors. 280,000 compounds, 0.39% hits. AID 1468; note: nearly all actives have a fitted effect of over 55% in size
Target sequence (P10636 561-689 P618L limits assumed): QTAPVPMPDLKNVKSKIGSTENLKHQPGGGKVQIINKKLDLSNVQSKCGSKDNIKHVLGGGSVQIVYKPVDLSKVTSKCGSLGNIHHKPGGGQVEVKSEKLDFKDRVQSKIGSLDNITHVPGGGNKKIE
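Quantitative HTS format: compounds meet 15 uM recombinant K18 P301L tau and Alexa 594-tau tracer in 100 mM sodium acetate pH 7; 20 uM heparin triggers fibrillization at 37 C over 6 hr; FP gives the signal.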
PLK1 PBD block – inhibitors of human PLK1 polo-box domain binding. P53350. Potency, µM, for inactives: max response, negative = inhibition, actives largely listed as inhibitors. Plk1 PBD binding of FITC phosphopeptide, fluorescence polarization. 360,000 compounds, 2.8% hits; note: series mostly up to about 57 µM; nearly all actives have a fitted effect of over 65% in size
Sfp PPTase inh – Sfp phosphopantetheinyl transferase inhibition. Q9F4F7. Biochemical Sfp PPTase activity, qHTS. Potency, µM, inactives show largest response in the series, negative = inhibition, actives largely listed as inhibitors. 310,000 compounds, 3.5% hits;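 note: the enzyme is Sfp with the accession as filed and its product quenches rhodamine fluorescence; 0% = enzyme reaction without inhibitor and -100% = no enzyme wells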
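With Hepes-Na pH 7.6 buffer containing 10 mM MgCl2, Sfp (15 nM) modified BHQ-2-YbbR (12.5 uM) using rhodamine-CoA (5 uM). Two reads 30 minutes apart at 525/598 nm yielded each well's rate.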
VDR inh – blocks the human vitamin D receptor | P11473 | VDR-SRC2-3 peptide fluorescence polarization, 2 h | Potency, µM, for the others: max response, negative = inhibition, actives largely listed as inhibitors | 400,000 compounds, 0.93% hits | AID 504847
Target sequence (P11473 whole entry, looked up): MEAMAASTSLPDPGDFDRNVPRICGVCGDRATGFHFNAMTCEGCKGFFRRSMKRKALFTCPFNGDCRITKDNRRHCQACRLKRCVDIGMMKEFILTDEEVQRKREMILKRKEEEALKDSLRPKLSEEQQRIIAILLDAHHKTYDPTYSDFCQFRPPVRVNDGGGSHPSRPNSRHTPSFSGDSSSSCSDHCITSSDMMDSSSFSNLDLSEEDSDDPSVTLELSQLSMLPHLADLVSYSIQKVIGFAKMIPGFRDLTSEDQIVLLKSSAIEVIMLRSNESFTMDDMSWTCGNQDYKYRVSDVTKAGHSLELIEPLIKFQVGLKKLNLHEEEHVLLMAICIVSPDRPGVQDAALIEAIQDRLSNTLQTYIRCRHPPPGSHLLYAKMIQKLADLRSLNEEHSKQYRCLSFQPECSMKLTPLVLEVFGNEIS
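Compounds are added to VDR with labelled SRC2-3 coactivator peptide and held 2 h at room temperature. Inhibition of the VDR–peptide interaction is then read as a change in fluorescence polarization.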
Tau ThT inhib – tau fibrillization inhibition (ThT binding) | AID 1460 | 270,000 compounds, 2.1% hits | recombinant tau K18 P301L, heparin-induced fibrillization, ThT fluorescence | Potency, µM (highest dose often 57.4 µM), without a hit: at the highest dose activity, negative = inhibition, usual class: inhibitors; note: nearly all actives have a fitted effect of over 55% in size
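In this qHTS, human K18 P301L tau is incubated with compound and heparin for 6 hr at 37 C, and Thioflavin T fluorescence then reports fibril load.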
Tau fluor cs – counter-screen for tau fibril formation inhibitors. Potency, µM (highest dose often 57.7 µM), for the others: top-dose activity change, negative = decrease. 280,000 compounds, 0.93% hits. AID 1463. tau K18 P301L (four-repeat tau fragment) Alexa594 fluorescence, heparin fibrillization; note: nearly all actives have a fitted effect of over 55% in size
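Human K18 P301L tau (15 uM unlabeled plus 0.24 uM Alexa 594-labeled, final) in 100 mM sodium acetate pH 7 was mixed with compound and 20 uM heparin and incubated 6 hr at 37 C.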
* marks the source's active call; other numbers are inactive results; ? = inconclusive; · = not tested or not shown; [ ] = another dose, or the depositor's remark. Calls come from the whole dose curve; as a rule, active = well fitted curve in the direction sought with a large enough effect; inconclusive = small, poorly fitted or top-dose-only effect, or another doubt; inactive = no such curve, though single readings can be large; an effect the other way counts as inactive or inconclusive. Unless noted, % is set by controls: 0 for no effect and ±100 for the full control effect; potency is the fitted concentration of half-maximal effect.

SMILES | Tau fibril FP | PLK1 PBD block | Sfp PPTase inh | VDR inh | Tau ThT inhib | Tau fluor cs
Cc1ccc(-c2csc(N/N=C/c3ccco3)n2)cc1 | 2% | -6% | 89µM* | 2% | 14µM* | ?
Fc1ccc(-c2nc3nc4ccccc4nc3n2Cc2ccco2)cc1 | -1% | -6% | 18µM* | -6% | ? | -12%
Cc1[nH]c2ccccc2c1C(=O)COC(=O)c1ccc([N+](=O)[O-])s1 | -2% | -8% | 13% | -22% | 7.1µM* | 11µM*[quencher]
N#CC1=C2SCN(Cc3ccco3)CN2C(=O)CC1c1ccc(Cl)cc1 (stereo not given) | ? | 27µM* | 2.5µM* | ? | 18µM* | -21%
OC(COCC1COc2ccccc2O1)CN1CCCCC1 (stereo not given) | 3% | 30µM* | 11% | -9% | 1% | 2%
Cc1ccc(Nc2nc(-c3ccc(O)c(O)c3)cs2)nc1 | 14% | -12% | 35µM* | 1% | 10µM* | 14µM*[quencher]
Cc1cccc2sc(N(CCCN(C)C)C(=O)c3nc4ccccc4s3)nc12 | 0% | -4% | 79µM* | -7% | -4% | -6%
CCc1cccc(CC)c1N(COC)C(=O)Cn1c(C(C)O)nc2ccccc21 (stereo not given) | -3% | 1% | 89µM* | -4% | -7% | -5%
COc1nc(NCCO)nc(Nc2ccccc2F)n1 | -1% | 27µM* | 9% | 3% | -4% | -5%
CN1CCc2c(sc3c2C(=O)NC(c2cn(Cc4ccccc4)c4ccccc24)N3)C1 (stereo not given) | ? | 2% | -22% | -4% | 18µM* | -25%
CCOCCOC(=O)C1=C(C)Nc2ccc(C)cc2S1 | 1% | ? | ? | 89µM* | ? | -22%
O=C(CSc1ccccc1)Nc1ccccc1C(=O)O | -5% | -11% | 5% | -3% | -2% | -4%
C[C@@](O)(/C=C/[C@H]1CC=CC(=O)O1)[C@@H](C[C@@H](O)\C=C/C=C\C=C\CO)OP(=O)(O)O | ? | · | 2% | -4% | ? | -11%[11.6 µM]
Cc1sc(NC(=O)/C=C/c2ccco2)c(C(=O)OC(C)C)c1C | ? | -2% | 32µM* | -17% | -12% | -15%
Cc1nc(C(=O)O)cc([N+](=O)[O-])c1C | · | 7% | · | · | · | ·
C=CCN1C(=O)c2ccc(C(=O)OCC(=O)N3CCN(c4ccccc4)CC3)cc2C1=O | · | -7% | · | -5% | · | ·
Cc1ccc(S(=O)(=O)N2CCC(c3ccncc3)CC2)c(C)c1 | -4% | · | · | 1% | -2% | -8%
Cc1oc(-c2cccs2)nc1CS(=O)CC(=O)NC1CCCCCC1 (stereo not given) | -7% | 21µM* | -19% | ? | ? | -7%
Cc1ccc(CNC(=O)C2CCN(S(=O)(=O)c3ccc4[nH]c(=O)ccc4c3)CC2)cc1 | ? | · | · | -2% | 2% | -7%
CCC(C)C(=O)Nc1nc(C)c(-c2csc(Nc3ccc(Cl)cc3)n2)s1 (stereo not given) | 15% | -14% | -23% | 3% | ? | 14µM*[quencher]
O=C(C1CCCN(Cc2cccc(Cl)c2)C1)N1CCCCC1 (stereo not given) | · | 19µM* | ? | ? | · | ·
O=C(Cc1csc(N2CCOCC2)n1)N/N=C/c1ccc(O)c(O)c1O | 32µM* | 11µM* | 10µM* | 10% | 16µM* | ?
CC(C)(C)NC(=O)C[C@H]1C[C@H](C(=O)N2CCCCC2)[C@@]2(C)c3[nH]c4cc(-c5ccco5)ccc4c3CCN2C1=O | · | 24µM* | · | ? | · | ·
Cc1ccc(C)c(-n2c(SCC(=O)NCC3CCCO3)nnc2-c2ccoc2C)c1 (stereo not given) | 28µM* | -16% | ? | 1% | ? | -15%
O=C(Nc1ccccc1C(=O)NC(Cc1ccccc1)C(=O)O)c1ccccc1 (stereo not given) | 1% | -20% | -5% | -3% | 6% | 3%
SMILES | Tau fibril FP | PLK1 PBD block | Sfp PPTase inh | VDR inh | Tau ThT inhib | Tau fluor cs
CCC(Oc1ccccc1)C(=O)Nc1ccc(S(=O)(=O)Nc2cnc3ccccc3n2)cc1 (stereo not given) | 4% | -11% | 23% | -5% | -4% | 0%
CN1CCc2c(sc(NC(=O)c3cc4cc([N+](=O)[O-])ccc4s3)c2C(N)=O)C1 | 2% | · | -8% | · | 2.2µM* | ?
Cc1nc2scc(C)n2c(=O)c1S(=O)(=O)NC(C)c1ccccc1 (stereo not given) | · | 19µM* | 13% | ? | · | ·
COc1cc2[nH]c(=S)nc(Nc3ccc(NC(C)=O)cc3)c2cc1OC | 6% | 30µM* | 10% | ? | ? | -28%
CCN1CCc2c(sc(NC(=O)c3ccc(S(=O)(=O)N(C)CC4CCCO4)cc3)c2C(N)=O)C1 (stereo not given) | · | -9% | 8% | -24% | · | ·
CCC(=O)Nc1ccc2nc(C3CC3)n(Cc3ccc(C(C)(C)C)cc3)c(=O)c2c1 | -16% | 12µM* | 2% | ? | 2% | -22%
Cc1cccn2c(=O)cc(CSc3nnc(NC(=O)COc4ccc(F)cc4)s3)nc12 | 4% | · | · | 4% | -9% | -9%
CCCCC(=O)N/N=C/c1ccc(Sc2cccc3cccnc23)o1 | -10% | -19% | 35µM* | -14% | -17% | ?
OCCCNc1ncnc2c1ncn2[C@H]1CN(Cc2ccc3c(c2)OCO3)C[C@@H](CO)O1 | · | -9% | · | · | · | ·
CN(CCOc1ccccc1)CC(=O)Nc1ccc(S(=O)(=O)N2CCCC2)cc1 | 7% | -1% | 56µM* | -15% | -10% | -19%
Cc1cccc(-c2nc(CSc3nncn4c3cc3sccc34)c(C)o2)c1 | -2% | · | · | 3% | ? | -14%
CCOc1cc2c(cc1OCC)CN(C(=O)c1cccc(S(=O)(=O)N3CCCC3)c1)CC2 | · | -5% | · | -19% | · | ·
c1n[nH]c(NC2=NCCC2)n1 | 0% | -13% | 45µM* | -2% | -3% | 5%
CC(=O)Oc1c(Br)cc(N(C(C)=O)S(=O)(=O)c2ccccc2)c2ccccc12 | · | 27µM* | 35µM* | -6% | · | ·
COc1ccc(C(=O)C2CCCN(Cc3c(O)cccc3OC)C2)cc1OC (stereo not given) | · | -8% | 17% | 20% | · | ·
Nc1nc(NCc2ccc(Cl)c(Cl)c2)c2[nH]cnc2n1 | · | · | · | -7% | · | ·
